{"source": "PubChem BioAssay (EPA / NIEHS)", "note": "Active and inactive are the calls of the source. How the source made its calls: active means hit-call score of the fitted dose curve at least 0.9, where 1 is the maximum; inactive means score below 0.9.", "data": [{"assay": "ATG_FoxO_CIS: Attagene CIS-FACTORIAL HepG2 Assay for human Forkhead box O (FoxO) (AID 2282943)", "conditions": "HepG2 Attagene cis-reporter, FoxO element, mRNA; actives raise or lower the signal", "experimental": "ATG_CIS is a cell-based, multiplexed-readout assay that uses HepG2, a human liver cell line, with measurements taken at 24 hours after chemical dosing in a 24-well plate.ATG_FoxO_CIS is one of 52 assay component(s) measured or calculated from the ATG_CIS assay. It is designed to make measurements of mRNA induction, a form of inducible reporter, as detected with fluorescence intensity signals by Reverse transcription polymerase chain reaction (RT-PCR) and Capillary electrophoresis technology.Data from the assay component ATG_FoxO_CIS was analyzed into 1 assay endpoint. This assay endpoint, ATG_FoxO_CIS, was analyzed with bidirectional fitting relative to DMSO as the negative control and baseline of activity. Using a type of inducible reporter, measures of mRNA for gain or loss-of-signal activity can be used to understand the reporter gene at the transcription factor-level as they relate to the gene FOXO1 and FOXO3. Furthermore, this assay endpoint can be referred to as a primary readout, because this assay has produced multiple assay endpoints where this one serves a reporter gene function. To generalize the intended target to other relatable targets, this assay endpoint is annotated to the dna binding intended target family, where the subfamily is forkhead box protein.\nHuman liver HepG2 cells are transiently transfected with multiple reporter transcription units (MRTUs) in 6-well plates using FuGene 6 reagent (Roche; 3 ml FuGene/1 mg DNA). The MRTU constructs are regulated by a cis-regulating element (promoter). […] A major difference between the CIS and TRANS system is that in CIS activities of endogenous TFs are measured, whereas the TRANS assay evaluates changes in activities of exogenous, chimeric NR-Gal4 proteins. […] At the end of 24 hour incubation, total RNA was isolated using TriZol reagent (Invitrogen). The isolated RNA is then reverse-transcribed using oligo(dT) primer and Mo-MLV reverse transcriptase (Invitrogen) with DNAse I (Ambion) treatment for 30 min. The one-tenth of the produced cDNA was amplified by PCR using Taq DNA polymerase (Invitrogen) and two reporter sequence-specific primers. The PCR products were fluorescently labeled by primer extension with 6-arboxyfluorescein (6-FAM) 5'-labeled reporter sequence-specific primer (2 min at 95 C, 20 s at 68 C and 10 min at 72 C) and these products were digested with 5U of HpaI (New England Biolabs) for 2h at 37 C. The fragments were purified using Qiaquick PCR columns (Qiagen), analyzed on an ABI 3130xL genetic analyzer (Applied Biosystems) with peak positions identified by using a set of X-rhodamine (ROX)-labeled MapMarker1000 molecular weight standards (BioVentures). The raw capillary electrophoresis data was processed using Attagraph software (Attagene).", "values": [{"compound": "C[Si]1(C)O[Si](C)(C)O[Si](C)(C)O[Si](C)(C)O[Si](C)(C)O1", "outcome": "inactive"}, {"compound": "O=C1CCCCCCCCCCCN1", "outcome": "inactive"}, {"compound": "CCCCNS(=O)(=O)c1ccc(C)cc1", "outcome": "inactive"}, {"compound": "CCCC=C(C=O)CC", "outcome": "inactive"}, {"compound": "CC(C)COC(=O)CC(C(=O)OCC(C)C)S(=O)(=O)O", "note": "(stereo not given)", "outcome": "inactive"}, {"compound": "Cc1noc(NS(=O)(=O)c2ccc(N)cc2)c1C", "outcome": "inactive"}, {"compound": "CN1CCN(C)CC1", "outcome": "inactive"}, {"compound": "O=C(O)/C=C/c1ccccc1", "outcome": "inactive"}, {"compound": "N#CC1(N)CCCCC1", "outcome": "inactive"}, {"compound": "CCC(C)N", "note": "(stereo not given)", "outcome": "inactive"}, {"compound": "CCN1CCCC1=O", "outcome": "inactive"}, {"compound": "CCCCNS(=O)(=O)c1ccccc1", "outcome": "inactive"}, {"compound": "CCC1COC(=O)O1", "note": "(stereo not given)", "outcome": "inactive"}, {"compound": "c1ccc2cnccc2c1", "outcome": "inactive"}, {"compound": "CO[Si](C)(C)OC", "outcome": "inactive"}, {"compound": "COC(=O)C=Cc1ccccc1", "outcome": "inactive"}, {"compound": "Nc1nc(N)nc(-c2ccccc2)n1", "outcome": "inactive"}, {"compound": "C/C=C/C=C/CCCCCCCO", "outcome": "inactive"}, {"compound": "Cn1cccc1", "outcome": "inactive"}, {"compound": "CCCCC(C=O)CC", "note": "(stereo not given)", "outcome": "inactive"}, {"compound": "CCC(C)(O)CCCC(C)C", "note": "(stereo not given)", "outcome": "inactive"}, {"compound": "CCN(CC)c1cccc(C)c1", "outcome": "inactive"}, {"compound": "C1CCSC1", "outcome": "inactive"}, {"compound": "C[N+](C)(C)CCCNS(=O)(=O)C(F)(F)C(F)(F)C(F)(F)C(F)(F)C(F)(F)C(F)(F)C(F)(F)C(F)(F)F", "outcome": "inactive"}, {"compound": "O=C1CCCCC1C1CCCCC1", "note": "(stereo not given)", "outcome": "inactive"}, {"compound": "CC1(C)C(=O)N(CO)C(=O)N1CO", "outcome": "inactive"}, {"compound": "C=C[Si](OCCOC)(OCCOC)OCCOC", "outcome": "inactive"}, {"compound": "C1CNCCN1", "outcome": "inactive"}, {"compound": "CC(=O)OCc1ccccc1", "outcome": "inactive"}, {"compound": "CCCCCCCCCCCCCC(=O)OC(C)C", "outcome": "inactive"}, {"compound": "CCCCCCCCCCCC(=O)OCC", "outcome": "inactive"}, {"compound": "CC(C)C(=O)OCCc1ccccc1", "outcome": "inactive"}, {"compound": "Oc1ccccc1Cc1ccccc1O", "outcome": "inactive"}, {"compound": "Cc1c(Cl)cccc1Cl", "outcome": "inactive"}, {"compound": "C=C1C[C@H]2[C@@H]3C=C(C)C4=CC(=O)CC[C@]4(C)[C@H]3CC[C@]2(C)[C@@]1(OC(C)=O)C(C)=O", "AC50": "93.7 µM (active)"}, {"compound": "Cc1ccc2c(c1)CCCN2", "outcome": "inactive"}, {"compound": "COC(OC)(C(=O)c1ccccc1)c1ccccc1", "outcome": "inactive"}, {"compound": "COC(=O)c1ccc(C(=O)OC)c(C(=O)OC)c1", "outcome": "inactive"}, {"compound": "C=CC(=O)OCCCCCCCCCC", "outcome": "inactive"}, {"compound": "CCCCNC(=S)NCCCC", "outcome": "inactive"}]}]}
